Inconclusive results are not listed. Active and inactive are the calls of the source. Calls come from the whole dose curve; as a rule, active = well fitted curve in the direction sought with a large enough effect; inconclusive = small, poorly fitted or top-dose-only effect, or another doubt; inactive = no such curve, though single readings can be large; an effect the other way counts as inactive or inconclusive. Peptide text beside a SMILES is read from it.
Tests used:
[1] = Quantitative High-Throughput drug screen in 47 multiple myeloma cell lines against the NCATS MIPE library collection: NCIH929_DSMZ cell viability assay (AID 1918978); conditions: NCI-H929 myeloma viability, CellTiter-Glo ATP, 48 h; series mostly up to 45.8 µM; note: nearly all actives have a fitted effect of over 35% in size
In short: (§1)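 Myeloma cells (500/well) treated with MIPE 4.0 compounds for 48 h at 37 °C, 5% CO2. Viability read as ATP via CellTiter-Glo luminescence after 5 min at RT; DMSO-only wells = 100%, media-only = 0% viability.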

[2] = Quantitative High-Throughput drug screen in 47 multiple myeloma cell lines against the NCATS MIPE library collection: OCIMY1_PLB cell viability assay (AID 1918979); conditions: OCI-MY1 myeloma viability, CellTiter-Glo ATP, 48 h; series mostly up to 45.8 µM; note: nearly all actives have a fitted effect of over 35% in size
In short: as §1

[3] = Quantitative High-Throughput drug screen in 47 multiple myeloma cell lines against the NCATS MIPE library collection: MM1S_ATCC cell viability assay (AID 1918980); conditions: MM1S myeloma viability, CellTiter-Glo ATP luminescence, 48 h; series mostly up to 45.8 µM; note: nearly all actives have a fitted effect of over 45% in size
In short: as §1

[4] = Quantitative High-Throughput drug screen in 47 multiple myeloma cell lines against the NCATS MIPE library collection: MM1R_ATCC cell viability assay (AID 1918981); conditions: MM1R multiple myeloma cells, CellTiter-Glo viability, 48 h; series mostly up to 45.8 µM; note: nearly all actives have a fitted effect of over 35% in size
In short: as §1

[5] = Quantitative High-Throughput drug screen in 47 multiple myeloma cell lines against the NCATS MIPE library collection: LP1_DSMZ cell viability assay (AID 1918982); conditions: LP1 myeloma viability, CellTiter-Glo ATP luminescence, 48 h; series mostly up to 45.8 µM; note: nearly all actives have a fitted effect of over 35% in size
In short: as §1

[6] = Quantitative High-Throughput drug screen in 47 multiple myeloma cell lines against the NCATS MIPE library collection: KMS28PE_JCRB cell viability assay (AID 1918983); conditions: KMS28PE multiple myeloma viability, CellTiter-Glo ATP, 48 h; series mostly up to 45.8 µM; note: nearly all actives have a fitted effect of over 35% in size
In short: as §1

[7] = Quantitative High-Throughput drug screen in 47 multiple myeloma cell lines against the NCATS MIPE library collection: KMS34_JCRB cell viability assay (AID 1918985); conditions: KMS34 myeloma viability, CellTiter-Glo ATP luminescence, 48 h; series mostly up to 45.8 µM; note: nearly all actives have a fitted effect of over 40% in size
In short: as §1

[8] = Quantitative High-Throughput drug screen in 47 multiple myeloma cell lines against the NCATS MIPE library collection: OCIMY7_PLB cell viability assay (AID 1918987); conditions: OCI-MY7 myeloma viability, CellTiter-Glo ATP, 48 h; series mostly up to 45.8 µM; note: nearly all actives have a fitted effect of over 65% in size
In short: as §1

[9] = Quantitative High-Throughput drug screen in 47 multiple myeloma cell lines against the NCATS MIPE library collection: OCIMY5_PLB cell viability assay (AID 1918988); conditions: OCI-MY5 myeloma viability, ATP luminescence, 48 h; series mostly up to 45.8 µM; note: nearly all actives have a fitted effect of over 65% in size
In short: as §1

[10] = Quantitative High-Throughput drug screen in 47 multiple myeloma cell lines against the NCATS MIPE library collection: L363_DSMZ cell viability assay (AID 1918984); conditions: L363 myeloma viability, CellTiter-Glo ATP luminescence, 48 h; series mostly up to 45.8 µM; note: nearly all actives have a fitted effect of over 40% in size
In short: as §1

Measured: Potency
Potency is the fitted concentration of half-maximal effect.

CCN(CC)CCOc1ccc(Nc2ncc3cc(-c4c(Cl)cccc4Cl)c(=O)n(C)c3n2)cc1
active: [1] 1.87 µM | [2] 2.96 µM | [3] 2.35 µM | [4] 1.32 µM | [5] 1.87 µM | [6] 1.18 µM | [7] 0.166 µM | [8] 1.48 µM | [9] 0.105 µM

CC1=C(C(=O)O)N2C(=O)[C@@H](NC(=O)[C@H](N)C3=CCC=CC3)[C@H]2SC1
inactive: [1] | [2] | [4] | [5] | [7] | [9]

COc1cc2nc(N3CCN(C(=O)C4CCCO4)CC3)nc(N)c2cc1OC (configuration not stated)
inactive: [1] | [2] | [3] | [4] | [6]
active: [10] 1.48 µM

CC1(C)CCC(C)(C)c2cc(NC(=O)c3ccc(C(=O)O)cc3)ccc21
inactive: [2]
active: [1] 14.8 µM | [3] 16.6 µM | [4] 13.2 µM | [9] 1.66 µM

CC1Cc2ccccc2N1NC(=O)c1ccc(Cl)c(S(N)(=O)=O)c1 (configuration not stated)
active: [3] 16.6 µM
inactive: [1] | [2] | [4] | [5] | [7]

CC(=O)NC[C@H]1CN(c2ccc(N3CCOCC3)c(F)c2)C(=O)O1
inactive: [1] | [2] | [4] | [6] | [7]
active: [3] 8.33 µM

CCOC(=O)c1c(C)n(C)c2ccc(O)cc12
inactive: [1] | [2] | [4] | [5] | [6] | [10]
active: [7] 3.72 µM | [9] 3.72 µM

N=C(N=C(N)N)N1CCOCC1
inactive: [1] | [2] | [5] | [6] | [7]
active: [3] 10.5 µM

Cc1nc2n(c(=O)c1CCN1CCC(c3noc4cc(F)ccc34)CC1)CCCC2
inactive: [1] | [2] | [3] | [4] | [5] | [6] | [7]

O=C(O)c1cccnc1Nc1cccc(C(F)(F)F)c1
inactive: [1] | [2] | [3] | [4] | [5] | [6] | [10] | [7] | [8]

COC(=O)[C@H](Cc1ccccc1)NC(=O)[C@@H](N)CC(=O)O (H-Asp-Phe-OMe)
inactive: [1] | [2] | [3] | [4] | [5] | [6] | [7] | [8] | [9]

Oc1ccc(OCc2ccccc2)cc1
active: [7] 18.7 µM
inactive: [1] | [2] | [3] | [4] | [5] | [6] | [10]

CS(=O)(=O)OCCCCOS(C)(=O)=O
inactive: [1] | [2] | [3] | [7] | [8]
active: [4] 3.72 µM | [6] 13.2 µM | [9] 5.9 µM

CN(C)CCc1c[nH]c2ccc(Cn3cncn3)cc12
inactive: [1] | [2] | [4] | [5] | [7]

NC(=NCc1ccccc1)NC(=O)c1nc(Cl)c(N)nc1N
inactive: [2] | [4] | [5] | [7] | [9]
active: [1] 1.32 µM | [3] 0.935 µM | [10] 23.5 µM | [8] 8.33 µM

O=C(O)c1cccc(-c2noc(-c3ccccc3F)n2)c1
inactive: [1] | [2] | [5] | [7]
active: [3] 20.9 µM | [6] 14.8 µM | [9] 9.35 µM

NS(=O)(=O)c1cc(C(=O)O)c(NCc2ccco2)cc1Cl
inactive: [1] | [2] | [4] | [5] | [6] | [10] | [7]

Cc1nc(-c2ccc(OCC(C)C)c(C#N)c2)sc1C(=O)O
inactive: [1] | [2] | [3] | [6] | [7]

COC(=O)C1=C(C)NC(C)=C(C(=O)OCCCN2CCC(c3ccccc3)(c3ccccc3)CC2)C1c1cccc([N+](=O)[O-])c1 (configuration not stated)
inactive: [1] | [2] | [5] | [6] | [8]
active: [4] 20.9 µM | [7] 3.32 µM

COC(=O)C1=C(C)NC(C)=C(C(=O)OC(C)C)C1c1cccc2nonc12 (configuration not stated)
inactive: [2] | [4] | [5] | [9]
active: [1] 2.64 µM | [3] 2.35 µM | [6] 18.7 µM | [8] 6.62 µM

NNc1nncc2ccccc12
inactive: [1] | [2] | [3] | [4] | [5] | [6] | [10] | [7] | [8]

O=C(O)CCNC(=O)c1ccc(N=Nc2ccc(O)c(C(=O)O)c2)cc1
inactive: [1] | [2] | [4] | [5] | [6] | [7]
active: [3] 8.33 µM

O=P(O)(O)C(O)(Cn1ccnc1)P(=O)(O)O
inactive: [1] | [2] | [4] | [5] | [6] | [10] | [9]

COc1c(O)cc2c(c1O)[C@@H]1O[C@H](CO)[C@@H](O)[C@H](O)[C@H]1OC2=O
inactive: [1] | [2] | [3] | [4] | [5] | [6] | [10] | [8] | [9]

Cc1cc(C2CCCCC2)n(O)c(=O)c1
active: [1] 7.43 µM | [2] 16.6 µM | [3] 0.935 µM | [4] 1.48 µM | [5] 14.8 µM | [10] 7.43 µM | [7] 5.26 µM | [8] 7.43 µM | [9] 2.09 µM

O=C(O)c1cn(-c2ccc(F)cc2)c2cc(N3CCNCC3)c(F)cc2c1=O
active: [3] 20.9 µM
inactive: [1] | [2] | [4] | [5] | [6] | [8]

CC(C)[C@H](N)C(=O)OCCOCn1cnc2c(=O)[nH]c(N)nc21
inactive: [1] | [2] | [4] | [5]
active: [6] 14.8 µM

CNC[C@H](O)c1ccc(O)c(O)c1
inactive: [1] | [10]
active: [2] 38.2 µM | [3] 17.1 µM | [4] 6.05 µM | [5] 30.3 µM | [6] 13.6 µM | [7] 30.3 µM

Nc1ccc(S(N)(=O)=O)cc1
inactive: [1] | [2] | [3] | [4] | [5] | [6] | [8] | [9]

C[Se]CCC(N)C(=O)O (configuration not stated)
inactive: [1] | [2] | [3] | [5] | [6] | [10]

CN1C(C(=O)Nc2ccccn2)=C(O)c2sccc2S1(=O)=O
inactive: [1] | [2] | [4] | [5] | [7]
active: [9] 6.62 µM

COc1cc(OC)c(C(=O)CCCN2CCCC2)c(OC)c1
inactive: [1] | [2] | [4] | [5] | [7] | [9]
active: [3] 16.6 µM

O=Nc1c(-c2c(O)[nH]c3cc(Br)ccc23)[nH]c2ccccc12
active: [1] 2.64 µM | [2] 26.4 µM | [3] 11.8 µM | [4] 16.6 µM | [5] 13.2 µM | [6] 23.5 µM | [10] 4.69 µM | [7] 3.32 µM | [8] 1.87 µM | [9] 7.43 µM

O=C(c1ccccc1)c1ccc2n1CCC2C(=O)O (configuration not stated)
active: [1] 5.26 µM | [3] 1.05 µM | [4] 2.09 µM | [8] 7.43 µM | [9] 0.743 µM
inactive: [2] | [5] | [6] | [10] | [7]

O=c1oc2cc(O)ccc2s1
active: [3] 0.935 µM
inactive: [1] | [2] | [4] | [6] | [10]

CN(C)c1ccc2nc3ccc(=[N+](C)C)cc-3sc2c1
active: [1] 6.62 µM | [2] 1.48 µM | [3] 2.64 µM | [4] 1.05 µM | [5] 4.69 µM | [6] 5.9 µM | [10] 3.72 µM | [7] 0.59 µM | [8] 2.35 µM | [9] 0.526 µM

COC(=O)N[C@H](C(=O)N[C@@H](Cc1ccccc1)[C@@H](O)CN(Cc1ccc(-c2ccccn2)cc1)NC(=O)[C@@H](NC(=O)OC)C(C)(C)C)C(C)(C)C
inactive: [1] | [2] | [3] | [10]
active: [7] 20.9 µM

COc1cc2c(cc1OC)C1CC(=O)C(CC(C)C)CN1CC2 (configuration not stated)
inactive: [1] | [2] | [4] | [5] | [6]

Nc1ncn([C@H]2C[C@H](O)[C@@H](CO)O2)c(=O)n1
active: [3] 0.418 µM | [8] 0.187 µM
inactive: [2] | [4] | [5] | [6] | [10]

COc1c2occc2cc2ccc(=O)oc12
inactive: [4] | [5] | [6] | [10] | [7]
active: [1] 5.26 µM | [3] 18.7 µM

COc1cc2c(N3CCN(C(=O)Nc4ccc(OC(C)C)cc4)CC3)ncnc2cc1OCCCN1CCCCC1
inactive: [10]
active: [1] 11.8 µM | [3] 26.4 µM | [8] 16.6 µM

COc1cc(C(C)=O)ccc1OCCCN1CCC(c2noc3cc(F)ccc23)CC1
active: [1] 18.7 µM | [4] 16.6 µM | [9] 6.62 µM
inactive: [2] | [6]

CC(S)C(=O)NCC(=O)O (configuration not stated)
inactive: [1] | [2] | [4] | [6] | [9]

COc1ccccc1N1CCN(CCN(C(=O)C2CCCCC2)c2ccccn2)CC1
inactive: [2] | [5] | [7]
active: [1] 8.33 µM | [8] 7.43 µM

Cc1cccc(C#Cc2ccccc2)n1
inactive: [2] | [5] | [6]
active: [1] 20.9 µM

— PubChem BioAssay (NCATS)
